# From PubChem BioAssay
# Shown are actives, neighbours in structure and some others; about 3.9% of the full set was active somewhere.
# MITF TRPM1 HTS: activators of MITF-driven TRPM1 promoter activity in SK-MEL-5 cells; activation, % at 12.5 µM; actives 0.75% (n = 300,000); SK-MEL-5 TRPM1-promoter luciferase, 24 h; % of positive control, neutral wells = 0;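 active means mean activation of at least 80% with every replicate also reaching 80%; inconclusive means mean reaches 80% but some replicate falls short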;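 further: 0% = neutral control wells and 100% = parthenolide positive control wells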
# esBAF inh: inhibitors of esBAF chromatin remodeling in mouse ES cells | Bmi1-luciferase knock-in reporter, 24 h; 100% = twice the neutral-well signal | reporter increase, % at 12.5 µM | actives 2% (n = 350,000); in the data active means activation above about 40%; inconclusive means no clear call, values can overlap the other calls;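 further: 0% = median of the plate's neutral control wells and 100% = double that signal; a rise in the Bmi1 reporter signal indicates esBAF inhibition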
# HSF1 activator: increases HSF-1 driven luciferase reporter signal. NIH3T3-HGL HSF-1 luciferase reporter, MG132, 8 h; 100% = twice DMSO control signal. activation, % at 9 µM. actives 1.7% (n = 300,000);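 active means mean replicate activation of at least 50% with a set share of replicates each reaching 50%; inconclusive means only one of those two conditions met; inactive means mean below 50% and too few replicates reaching it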;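 further: 0% = median of the neutral control wells and 100% = twice that signal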
# Wnt bcat act: activators of Wnt/beta-catenin signaling. Wnt/beta-catenin reporter cell assay, activator, plate reader. activation, % at 9.35 µM. actives 1.2% (n = 300,000); in the data active means activation above about 30%, passing the limit was not always enough; inconclusive means no clear call, values can overlap the other calls;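 further: 0% = neutral control wells and 100% = positive control wells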
# HSF1 inh: HSF1 inhibition. actives 0.77% (n = 300,000). NIH3T3-HGL HSE-luciferase, MG132-induced, luminescence 8 h; stronger effect = lower value. activity change, negative = inhibition, % at 7.5 µM (by protocol). AID 2098;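 active means more than half of replicate wells show activity change below -50%, luminescence cut by over half; inconclusive means some wells, but at most half, below -50%; inactive means no replicate well below -50%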;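 further: luciferase reports HSF-1 transcriptional activity via heat shock element; 0% = median of DMSO wells and -100% = zero luminescence signal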
# Starred values were filed as active, the others as inactive; ? = inconclusive; · = no result given.
SMILES,MITF TRPM1 HTS,esBAF inh,HSF1 activator,Wnt bcat act,HSF1 inh
CCN(CC)C(=O)Oc1ccc2c(=O)c(-c3ccccc3)coc2c1,78,26,40,·,21
Fc1ccccc1Cn1nnc2c(NCCc3ccccn3)ncnc21,17,48*,21,·,-1
Nc1ccc(NC(=O)c2ccco2)c(Cl)c1,-2,3,56*,22,18
O=C(Nc1cccnc1)c1cc(-c2ccc3c(c2)OCO3)on1,22,69*,15,·,19
CN(C)/C=C/C(=O)c1cccc(Oc2ncccn2)c1,2,-2,72*,-2,49
CC(C)(C)SCCNC(=O)/C=C/c1ccc(F)cc1,20,·,6,12,9
O=C(C1CCCN(S(=O)(=O)Cc2ccccc2)C1)N1CCc2ccccc21 (centres undefined),0,-4,-69,-2,-58*
OCC1CCCN(C(=S)Nc2ccc(Nc3ccccc3)cc2)C1 (centres undefined),49,47*,74*,3,34
Cc1ccc(/C=C2\Oc3cc(OC(=O)N4CCOCC4)ccc3C2=O)cc1,3,·,92*,-1,32
Cc1cc(Cl)ccc1OCc1cn2cccnc2n1,83*,·,94*,16,78
O=C(C[C@H]1CC[C@H]2[C@@H](COC[C@@H](O)CN2S(=O)(=O)c2ccc(F)cc2)O1)NCC1CC1,·,-3,·,·,·
CC(C)(C)OC(=O)N1CCCN(C(=O)Nc2ccccc2)CC1,·,·,1,-3,-3
C(=N\Nc1ccccc1)/c1ccc(N2CCOCC2)cc1,109*,36,-15,·,-3
Cc1cccc(NC(=O)Cn2nnc3ccccc32)c1,55,63*,22,8,11
Cc1ccccc1-c1nc(-c2ccccn2)no1,-73,·,-53,-4,?
O=C(NCc1cccnc1)/C(=C/c1ccc(-c2ccc(Cl)cc2)o1)S(=O)(=O)c1ccccc1,-93,-9,87*,-15,69
N/C(=N\c1nc2ccccc2o1)NC(=O)c1ccc(Cl)cc1,1,5,-57,·,-40
Cn1cc([N+](=O)[O-])c(C(=O)Nc2nc(-c3ccc(Cl)cc3)cs2)n1,-83,-47,140*,0,102
Cc1ccc(/C(=N/Nc2ncnc3ccccc23)C(=O)O)cc1,-4,52*,41,44*,15
O=C1c2ccccc2C(=O)C1c1ccc(O)cc1,59,59*,72*,?,39
CCNC(=O)C[C@@H]1CC[C@@H]2[C@H](COC[C@H](O)CN2C(=O)Nc2ccc3c(c2)OCO3)O1,·,44*,·,·,·
Cc1noc(C)c1NC(=O)N(C)C[C@H]1OCCCC[C@H](C)Oc2ccc(NC(=O)c3ccccc3)cc2C(=O)N([C@H](C)CO)C[C@@H]1C,·,6,·,·,·
CN1C[C@@H]2[C@H](c3ccccc31)[C@@H](CO)N2C(=O)c1ccccn1,·,1,·,·,·
CNC[C@H]1OCCCC[C@H](C)Oc2ccc(NC(=O)Nc3ccc(OC)cc3)cc2C(=O)N([C@H](C)CO)C[C@H]1C,·,2,·,·,·
Nc1ccccc1-n1nc2ccc3ccccc3c2n1,·,41*,·,55*,·
SMILES,MITF TRPM1 HTS,esBAF inh,HSF1 activator,Wnt bcat act,HSF1 inh
C[C@H]1CN([C@@H](C)CO)C(=O)c2cc(NC(=O)Cc3ccccc3)ccc2O[C@H]1CN(C)Cc1ccc2c(c1)OCO2,·,7,·,·,·
c1ccc(N2CCN(c3ncnc4c3oc3ccccc34)CC2)cc1,-6,-2,35,·,29
Cc1ccc(S(=O)(=O)N[C@H]2C=C[C@H](CC(=O)N3CCC(Cc4ccccc4)CC3)O[C@H]2CO)cc1,·,22,·,·,·
N#CCc1ccc(NC(=O)Nc2cccc(Cl)c2)cc1,83*,0,25,·,8
CC(C)c1ccc(NC(=O)c2ccccc2NC(=O)C2CC=CCC2C(=O)O)cc1 (centres undefined),47,51*,·,15,·
O=C(NCC[C@@H]1CC[C@H](NC(=O)C2CCC2)[C@H](CO)O1)c1ccc(F)cc1,·,-4,·,·,·
COc1ccc(-c2ccc3c(c2)O[C@@H](CN(C)C(C)=O)[C@H](C)CN([C@H](C)CO)S3(=O)=O)cc1,·,1,·,·,·
COCCNC(=O)C[C@@H]1C[C@@H]2c3cc(NC(=O)Nc4ccccc4F)ccc3O[C@@H]2[C@H](CO)O1,·,-1,·,·,·
O=C(C[C@@H]1CC[C@@H](NC(=O)Nc2cc(F)ccc2F)[C@@H](CO)O1)NCCCN1CCOCC1,·,-2,·,·,·
Cc1cc(C(=O)Nc2cccc3c2O[C@@H](CN(C)S(C)(=O)=O)[C@H](C)CN([C@H](C)CO)C3=O)n(C)n1,·,-6,·,·,·
CCOC(=O)C1CCN(CCC(=O)Nc2ccc(C)c(C)c2)CC1,10,·,·,46*,·
